Results published in PubChem BioAssay AID488975 (Johns Hopkins Ion Channel Center, 2010).
In all, about 310,000 compounds went through this assay and about 2,600 (0.84%) were called active.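 The calls were made as follows: active = B-score over 3 SD under the library average, and starting fluorescence ratio not unusually high; inactive = the rest.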 What follows is part of a selection rich in actives, with near analogues and random picks from the rest.

These compounds were tested against High affinity choline transporter 1 (Homo sapiens) (UniProt Q9GZV3) (assay: inhibits the human high affinity choline transporter (AID 488975;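 as to B-score: choline stimulus applied at its EC90 after an EC20 pre-addition; B-score computed on integrated fluorescence ratio after choline addition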)). Conditions: CHT-expressing cells, membrane potential dye, choline response, at 10 µM; active compounds read low.
Sequence of High affinity choline transporter 1 (Homo sapiens) (Q9GZV3 whole entry, looked up): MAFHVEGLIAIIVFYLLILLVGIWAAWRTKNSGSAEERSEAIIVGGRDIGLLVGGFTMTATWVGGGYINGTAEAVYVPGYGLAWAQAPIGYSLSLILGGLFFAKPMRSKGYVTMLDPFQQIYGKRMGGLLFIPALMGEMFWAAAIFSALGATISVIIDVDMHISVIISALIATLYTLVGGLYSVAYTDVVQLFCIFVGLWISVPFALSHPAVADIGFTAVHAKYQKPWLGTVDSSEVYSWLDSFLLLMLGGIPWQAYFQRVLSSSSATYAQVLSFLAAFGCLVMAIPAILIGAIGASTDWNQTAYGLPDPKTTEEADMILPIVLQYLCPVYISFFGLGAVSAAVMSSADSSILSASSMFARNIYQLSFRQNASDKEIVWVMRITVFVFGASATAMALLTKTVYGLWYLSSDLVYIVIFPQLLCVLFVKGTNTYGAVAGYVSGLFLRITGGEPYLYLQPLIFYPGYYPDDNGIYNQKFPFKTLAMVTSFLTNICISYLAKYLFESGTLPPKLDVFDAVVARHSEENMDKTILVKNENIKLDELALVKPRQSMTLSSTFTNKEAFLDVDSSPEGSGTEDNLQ
`Cc1ccc(C(=O)NC2CCCC(C)C2C)cc1S(=O)(=O)N1CCCCC1` (stereo unspecified) was tested, and the B-score was -9.32 (active).
In the case of `O=C(CCCN1C(=O)CSc2ncccc21)N1CCN(c2cccc(C(F)(F)F)c2)CC1`, the B-score was -9.61 (active).
For `COc1cc(OC)cc(C(=O)NCCCn2ccnc2)c1`, the B-score was “inactive”.
For `Cc1ccc(S(=O)(=O)NC(C)C(=O)NCc2ccc(Cl)cc2)cc1` (stereo unspecified), the B-score was “inactive”.
With `C=CCNc1cnn(-c2ccc(C)cc2)c(=O)c1Cl` the B-score was “inactive”.
`CN(CC(=O)NCc1cccnc1)S(=O)(=O)c1cc(Cl)ccc1Cl` was tested, and the B-score was “inactive”.
`O=C(CCNC(=O)c1ccc(Br)cc1)Nc1cccc(S(=O)(=O)N2CCCCC2)c1` was tested, and the B-score was “inactive”.
For `CN(C(=O)c1cc2c(=O)n3ccccc3nc2s1)C1CCCCC1`, the B-score was “inactive”.
`CCOc1ccccc1Nc1ccc2nonc2c1[N+](=O)[O-]` was tested, and the B-score was -6.62 (active).
For `O=C1N[C@@H](Cc2ccccc2)C(=O)N2[C@H]1C[C@]1(Br)c3ccccc3N(S(=O)(=O)c3ccccc3)[C@H]21`, the B-score was “inactive”.
In the case of `[O-][n+]1ccc(OCc2ccccc2)cc1`, the B-score was “inactive”.
In the case of `COc1ccc(N2C(=O)CC(SC(C)C)C2=O)cc1` (stereo unspecified), the B-score was “inactive”.
With `Cc1ccc(S(=O)(=O)CC(=O)Nc2c(C)n(C)n(-c3ccccc3)c2=O)cc1` the B-score was “inactive”.
With `CS(=O)(=O)N(CC(=O)N1CCN(c2cccc(Cl)c2)CC1)c1ccccc1` the B-score was “inactive”.
With `CC(C)n1c(=O)[nH]c2cc(C(=O)Nc3ccccc3)ccc21` the B-score was “inactive”.
`CCOC(=O)C1CCN(C(=O)c2oc3ccc(S(=O)(=O)N4CCCCCC4)cc3c2C)CC1` was tested, and the B-score was “inactive”.
In the case of `O=C1c2ccccc2C(=O)c2c1cccc2N1CCN(C/C=C/c2ccccc2)CC1`, the B-score was “inactive”.
For `Nc1c(-c2ccccc2)nnn1Cc1ccccc1`, the B-score was “inactive”.
For `Cc1cc(C)n(-c2ccc(Cl)c(C(=O)O)n2)n1`, the B-score was “inactive”.
`O=C(O)C1C2C=CC(C2)C1C(=O)NCc1ccccc1` (stereo unspecified) was tested, and the B-score was “inactive”.
`COc1cc(N)c(Cl)cc1C(=O)OCC(=O)c1ccc2c(c1)NC(=O)CO2` was tested, and the B-score was “inactive”.
With `CCOc1ccc(NS(=O)(=O)c2ccc(C(=O)NC3CCN(Cc4ccccc4)CC3)cc2)cc1` the B-score was “inactive”.
In the case of `CNC(=O)/C(=C\C=C\c1ccccc1)NC(=O)c1ccc([N+](=O)[O-])cc1`, the B-score was “inactive”.
`Cc1ccccc1N1CC(C(=O)Nc2ccc(S(=O)(=O)N3CCCC3)cc2)CC1=O` (stereo unspecified) was tested, and the B-score was “inactive”.
With `CCCCCCc1cc2cc(-c3nnc(-c4ccccc4)o3)c(=O)oc2cc1O` the B-score was “inactive”.
`O=C(O)c1ccc(/C=C2\SC(=S)N(NC(=O)c3ccc(Br)cc3)C2=O)cc1` was tested, and the B-score was -5.15 (active).
For `CCCCN(C(=O)CSCC(=O)Nc1ccc(OC)cc1)c1c(N)n(CCC)c(=O)[nH]c1=O`, the B-score was “inactive”.
For `COc1ccc(CCNC(=O)C(=O)NCC2OCCN2S(=O)(=O)c2cccs2)cc1OC` (stereo unspecified), the B-score was “inactive”.
For `O=C(Cn1ncc2c3ccccc3n(Cc3ccccc3)c2c1=O)NCc1ccccn1`, the B-score was “inactive”.
For `CCc1ccc(Nc2n[n+](-c3ccccc3)c(-c3cccc(Cl)c3Cl)s2)cc1`, the B-score was “inactive”.
`COc1cccc(NC(=O)CSc2nccn(-c3ccc4c(c3)OCCO4)c2=O)c1` was tested, and the B-score was “inactive”.
With `O=C(CCCCCN1C(=O)c2cccc3cccc(c23)C1=O)NCc1ccco1` the B-score was “inactive”.
In the case of `Cc1ccc(NC(=O)CN2CCc3ccccc3C2)cc1C`, the B-score was “inactive”.
In the case of `CCOCCCN(C)C1CCN(C(=O)c2oc3ccccc3c2NC(=O)COc2cccc(C)c2)CC1`, the B-score was -6.44 (active).
For `O=C(NCCC1CCCCN1S(=O)(=O)c1ccc(Cl)cc1)C(=O)NCc1ccco1` (stereo unspecified), the B-score was “inactive”.
In the case of `CCN(CC)CCn1c2c(c(SCC(=O)Nc3nc4ccccc4s3)nc1=O)CCCC2`, the B-score was “inactive”.
In the case of `COc1ccc(NC(=O)CSc2nc(N)c(-c3ccccc3)c(=O)[nH]2)cc1`, the B-score was “inactive”.
In the case of `Cc1ccccc1-n1c(C)cc(/C=N/NC(=O)c2ccc(CN3CCOCC3)cc2)c1C`, the B-score was -9.28 (active).
For `O=C(N/N=C/c1cc(Cl)cc([N+](=O)[O-])c1O)C(O)(c1ccccc1)c1ccccc1`, the B-score was “inactive”.
With `CCOC(=O)N1CCN(C(=O)C2CCN(S(=O)(=O)c3cc(Cl)ccc3OCC)CC2)CC1` the B-score was “inactive”.
In the case of `CC(C)n1c(=S)[nH]c2cc(C(F)(F)F)ccc21`, the B-score was -8.94 (active).
For `O=C(Nc1cc(-c2ccccc2)nn1-c1ccccc1F)c1ccc([N+](=O)[O-])cc1`, the B-score was “inactive”.
With `Cc1ccc(S(=O)(=O)N2[C@@H](c3cccc(Cl)c3)C(C(=O)O)=CC[C@H]2c2ccc(Cl)c(Cl)c2)cc1` the B-score was “inactive”.
With `CC(=O)Nc1ccc(NC(=O)CSC2=NS(=O)(=O)c3ccccc3N2)cc1` the B-score was “inactive”.
`Cc1ccc(OCC(=O)OC(C)CN(C)Cc2ccccc2)cc1` (stereo unspecified) was tested, and the B-score was “inactive”.
For `CCOC(=O)c1cnc2nc(SCc3ccccc3Cl)[nH]n2c1=O`, the B-score was “inactive”.
In the case of `CCN1C(=O)[C@H]2[C@@H](c3ccc(C)cc3)N3C(=O)N(c4cccc(Br)c4)C(=O)[C@@]3(CC)[C@H]2C1=O`, the B-score was “inactive”.
In the case of `CN(Cc1ccccc1)CC(O)COc1ccc(CNCc2cc3ccccc3s2)cc1` (stereo unspecified), the B-score was -5.57 (active).
With `Cc1cc(/C=C2/NC(=O)NC2=O)c(C)n1-c1cccnc1` the B-score was “inactive”.
For `Cc1[nH]c2ccccc2c1C(=O)CN1CCCC(C)C1` (stereo unspecified), the B-score was -6.04 (active).
For `O=C(Nc1cccnc1)c1cccc(S(=O)(=O)N2CCCC2)c1`, the B-score was “inactive”.
With `CC1CN(S(=O)(=O)c2ccc(C(=O)NN3CCN(C)CC3)cc2)CC(C)O1` (stereo unspecified) the B-score was -5.14 (active).
`COCC(=O)Nc1c(C(=O)N2CCCC2)oc2ccccc12` was tested, and the B-score was “inactive”.
With `C/C(CCc1ccccc1)=N\NC(=O)c1ccc(CN2CCOCC2)cc1` the B-score was “inactive”.
For `CCOC(=O)c1c(C)nc2c(c1C)c(=O)oc1ccccc12`, the B-score was “inactive”.
For `O=C1/C(=C/c2ccc(F)cc2)SC(=S)N1CCCC(=O)N1CCCCC1CCO` (stereo unspecified), the B-score was “inactive”.
For `O=C(c1c(F)cccc1Cl)N1CCN(S(=O)(=O)c2ccc3c(c2)OCCCO3)CC1`, the B-score was -5.01 (active).
For `CCOc1ccccc1Nc1ccc(C(=O)O)cc1[N+](=O)[O-]`, the B-score was “inactive”.
`Cc1ccc(SC(CC(=O)c2ccc(C(C)(C)C)cc2)C(=O)O)cc1` (stereo unspecified) was tested, and the B-score was -8.41 (active).
For `Fc1ccccc1COc1cccc2cccnc12`, the B-score was “inactive”.
For `CCN(CC(=O)NCc1ccc(Cl)cc1)C(=O)CSc1ccccc1`, the B-score was -5.83 (active).
For `CCCCn1c(N)c(N(CCC(C)C)C(=O)CC2OC(=O)c3ccccc32)c(=O)[nH]c1=O` (stereo unspecified), the B-score was “inactive”.
`COC(=O)[C@]1(C)N[C@H](c2ccc(-c3ccc(Cl)c(Cl)c3)cc2)[C@@H]2C(=O)N(C)C(=O)[C@@H]21` was tested, and the B-score was “inactive”.
For `CCc1noc(C)c1C(=O)Oc1ccc(N(C)S(=O)(=O)c2ccc(C)c(C)c2)cc1`, the B-score was “inactive”.
In the case of `CN(C)CCCN(C(=O)c1ccc(S(=O)(=O)N2CCCCCC2)cc1)c1nc2cc3c(cc2s1)OCCO3`, the B-score was “inactive”.
`Cc1ccc(NC(=O)C2CC(=O)N(c3ccc4c(c3)OCCO4)C2)cc1S(=O)(=O)N1CCCCCC1` (stereo unspecified) was tested, and the B-score was “inactive”.
With `O=C(NCCc1ccc2c(c1)OCCO2)c1cc2ccccc2o1` the B-score was -5.1 (active).
With `CCC1Nc2ncnc(N3CCN(c4ccccc4)CC3)c2N(Cc2ccc(Cl)cc2)C1=O` (stereo unspecified) the B-score was “inactive”.
With `COc1ccc2c(c1)SC(C)CC2=O` (stereo unspecified) the B-score was “inactive”.
With `CCOC(=O)N1CCN(S(=O)(=O)c2ccc(OC)cc2)CC1` the B-score was “inactive”.
With `COc1ccc(C(=O)NC(C)c2nccs2)cc1OC1CCN(C(C)C)CC1` (stereo unspecified) the B-score was -5.22 (active).
In the case of `C/C(=N\NC(N)=S)c1ccncc1`, the B-score was “inactive”.
For `CN(C)CCn1c2c(c(SCC(=O)NCc3ccccc3)nc1=O)CCC2`, the B-score was “inactive”.
With `CC(C)c1ccc(NC(=O)C2CCCN(S(=O)(=O)c3cccnc3)C2)cc1` (stereo unspecified) the B-score was “inactive”.
For `CC(=O)c1ccc(NC(=O)C2CCCN2S(=O)(=O)c2cccs2)cc1` (stereo unspecified), the B-score was “inactive”.
`COc1ccc([C@@H]2[C@@H]3C(=O)N(C(C)(C)C)C(=O)[C@@H]3[C@]3(Cc4ccccc4)C(=O)N(c4cccc(Br)c4)C(=O)N23)cc1` was tested, and the B-score was “inactive”.
`O=C(CN1C(=O)CSc2ncccc21)N1CCOCC1` was tested, and the B-score was “inactive”.
For `CC(C)Oc1ccc(CCC(=O)NNC(=S)NCc2ccccc2)cc1`, the B-score was “inactive”.
`Cc1ccc2nc(NC(=O)CSc3nc(=O)n(CCCN(C)C)c4c3CCC4)sc2c1` was tested, and the B-score was “inactive”.
`COc1ccc(S(=O)(=O)N2CCOC23CCN(S(=O)(=O)c2ccc([N+](=O)[O-])cc2)CC3)cc1` was tested, and the B-score was “inactive”.
For `COc1ccc(C(=O)NC(=S)NNC(=O)CCc2ccccc2)cc1`, the B-score was -5.23 (active).
In the case of `O=C(/C=C\c1cn(-c2ccccc2)nc1-c1cccs1)N1CCOCC1`, the B-score was “inactive”.
In the case of `O=C(/C=C/c1cn(-c2ccccc2)nc1-c1ccc2c(c1)OCCO2)NCCCN1CCOCC1`, the B-score was -5.76 (active).
`O=C(Nc1cccc2cccnc12)c1cccc(N2C(=O)CCC2=O)c1` was tested, and the B-score was “inactive”.
`Cn1cc([N+](=O)[O-])c(C(=O)Nc2cnn(Cc3ccc(F)cc3)c2)n1` was tested, and the B-score was “inactive”.
With `O=[N+]([O-])c1ccccc1Nc1ccc(O)cc1` the B-score was -5.48 (active).
`COc1ccc(/C=C2\SC(=O)N(CCC(=O)NCCCn3ccnc3)C2=O)cc1` was tested, and the B-score was “inactive”.
For `CCN1CN(Cc2ccccc2)CNC1=S`, the B-score was “inactive”.
With `COc1ccc2sc(N(CCCN(C)C)C(=O)c3ccc(S(=O)(=O)N(C)C4CCCCC4)cc3)nc2c1` the B-score was “inactive”.
With `CC(C)(C)C(=O)/C(C#N)=C/c1ccc(O)cc1` the B-score was -5.45 (active).
With `NC1=NC(c2ccc([N+](=O)[O-])cc2)N(c2ccc(F)cc2)C(N)=N1` (stereo unspecified) the B-score was “inactive”.
With `CCOc1ccc(S(=O)(=O)Nc2ccc(C(=O)NCCCN3CCCC3=O)cc2)cc1` the B-score was “inactive”.
In the case of `S=C(Nc1cccc(Cl)c1)Nc1ccc2cn[nH]c2c1`, the B-score was “inactive”.
In the case of `COc1ccc(/C=N/NC(=O)c2cc(-c3cccc(C)c3)nc3ccccc23)cc1O`, the B-score was “inactive”.
With `Cn1nnc(NC(=O)CSc2ncn[nH]2)n1` the B-score was “inactive”.
In the case of `CC(Sc1nn(-c2ccc(Cl)cc2)c(=S)s1)C(=O)NCC1CCCO1` (stereo unspecified), the B-score was “inactive”.
For `Cc1ccc(C(=O)NNC(=O)C(C)Oc2ccc3ccccc3c2)o1` (stereo unspecified), the B-score was “inactive”.
`COc1ccc(Cl)cc1NC(=O)CN(C)C(=O)c1cc2ccccc2cc1OC` was tested, and the B-score was “inactive”.
For `COc1ccc2oc(C(=O)OCC(=O)N(CC(C)C)c3c(N)n(Cc4ccccc4)c(=O)[nH]c3=O)c(C)c2c1`, the B-score was “inactive”.
For `Cn1c2ccccc2c(=O)c2c(O)cccc21`, the B-score was -5.96 (active).
In the case of `FC(F)(F)c1ccc2c3n(nc2c1)CCN=C3c1ccc(Cl)cc1`, the B-score was “inactive”.
